# An excerpt weighted towards active compounds, which were near 18% of everything screened.
# HepG2 tox – counter-screen for TGF-b inhibitors: cytotoxicity in HepG2 cells; AID 588856; Potency, µM (top dose mostly 46.1 µM), for the others: at the top dose activity change, negative = cytotoxicity, most hits filed as cytotoxic; hit rate 0.76% among 410,000; HepG2 CAGA-GFP viability, ATP luminescence, 18 h; note: potency is the fitted concentration of half-maximal effect
#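 CellTiter-Glo luminescence gave cytotoxicity after 18 hours at 37 degrees C. The cells were HepG2 CAGA-GFP in 1% FBS DMEM, stimulated with 500 pg/mL TGF-beta after compound addition. %Activity was normalised to no-cell wells (complete cell-killing) and DMSO (no toxicity), and curves were fitted and classified.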
# TGFb inhibitor – inhibitors of TGF-b signaling; HepG2 CAGA-GFP TGF-b/SMAD3 reporter, GFP fluorescence, 18 h; TGF-beta stimulated, 500 pg/mL final; Potency, µM (series often up to 46.1 µM), for inactives: top-dose activity, negative = inhibition, usual class: inhibitors; hit rate 1.2% among 410,000; note: potency is the fitted concentration of half-maximal effect; % is set by controls: 0 for no effect and ±100 for the full control effect; nearly all actives have a fitted effect of over 65% in size
#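 Cell-based qHTS in HEPG2 carrying a CAGA-GFP Smad reporter; compounds added before 500 pg/mL final TGF-beta, 18 h incubation at 37 degrees C, GFP fluorescence quantified per cell by imaging cytometry.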
# DT40 TDP1 no CPT – qHTS for Inhibitors of human tyrosyl-DNA phosphodiesterase 1 (TDP1): qHTS in cells in absence of CPT | DT40 Tdp1-/- hTDP1 cells, no CPT, ATP luminescence, 48 h | Potency, µM (doses to about 46.2 µM), without a hit: at the highest dose activity change, negative = growth inhibition, hits mostly inhibitors | hit rate 15% among 420,000; note: potency is the fitted concentration of half-maximal effect; % is set by controls: 0 for no effect and ±100 for the full control effect; nearly all actives have a fitted effect of over 55% in size
#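 DT40 Tdp1-/-;hTDP1 cells, no CPT (DMSO vehicle only), 400 cells/well; compounds pin-transferred; ≥48 hr, 37 °C; CellTiter-Glo 30 min RT dark, luminescence read.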
# TDP1 cell CPT – growth inhibition of DT40 Tdp1-/-;hTDP1 cells with camptothecin (screen for TDP1 inhibitors) | chicken DT40 Tdp1-/-;hTDP1 cells + 20 nM CPT, ATP luminescence, 48 h | Potency, µM (top dose mostly 46.2 µM), for inactives: top-dose activity change, negative = growth inhibition, usual class: inhibitors | hit rate 12% among 420,000; note: potency is the fitted concentration of half-maximal effect; % is set by controls: 0 for no effect and ±100 for the full control effect; nearly all actives have a fitted effect of over 55% in size
#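 Chicken DT40 Tdp1-/- cells stably complemented with human TDP1 were seeded at 400 cells/well in medium containing 20 nM camptothecin, exposed to pin-transferred compounds, and grown at 37 °C for at least 48 hr. Viability was read as ATP luminescence.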
# IL1B secr inh – inflammasome signaling inhibition, IL-1 beta readout. hit rate 4.7% among 360,000. THP-1 LPS/ATP IL-1B secretion, AlphaLISA, 16 h; stronger effect = lower value. activity change, % at 57.5 µM; in the data active = activity change below about -50%; inconclusive = mostly about -30% to -49%; note: % is set by controls: 0 for no effect and ±100 for the full control effect
#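 Secreted IL-1B measured by AlphaLISA bead assay after 16 h compound exposure of THP-1 cells; compounds (final up to 57.5 uM) added 1 h before LPS (250 ng/mL) and ATP (1.25 mM) stimulation; lower signal means less secretion.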
# TDP1 block – inhibitors of human tyrosyl-DNA phosphodiesterase TDP1; Q9NUW8; Potency, µM (doses to about 130 µM), for the others: at the highest dose activity change, negative = inhibition, hits mostly inhibitors; hit rate 0.28% among 350,000; recombinant TDP1, AlphaScreen DNA substrate cleavage; note: potency is the fitted concentration of half-maximal effect; % is set by controls: 0 for no effect and ±100 for the full control effect; nearly all actives have a fitted effect of over 40% in size
# Target sequence (Q9NUW8 whole entry, looked up): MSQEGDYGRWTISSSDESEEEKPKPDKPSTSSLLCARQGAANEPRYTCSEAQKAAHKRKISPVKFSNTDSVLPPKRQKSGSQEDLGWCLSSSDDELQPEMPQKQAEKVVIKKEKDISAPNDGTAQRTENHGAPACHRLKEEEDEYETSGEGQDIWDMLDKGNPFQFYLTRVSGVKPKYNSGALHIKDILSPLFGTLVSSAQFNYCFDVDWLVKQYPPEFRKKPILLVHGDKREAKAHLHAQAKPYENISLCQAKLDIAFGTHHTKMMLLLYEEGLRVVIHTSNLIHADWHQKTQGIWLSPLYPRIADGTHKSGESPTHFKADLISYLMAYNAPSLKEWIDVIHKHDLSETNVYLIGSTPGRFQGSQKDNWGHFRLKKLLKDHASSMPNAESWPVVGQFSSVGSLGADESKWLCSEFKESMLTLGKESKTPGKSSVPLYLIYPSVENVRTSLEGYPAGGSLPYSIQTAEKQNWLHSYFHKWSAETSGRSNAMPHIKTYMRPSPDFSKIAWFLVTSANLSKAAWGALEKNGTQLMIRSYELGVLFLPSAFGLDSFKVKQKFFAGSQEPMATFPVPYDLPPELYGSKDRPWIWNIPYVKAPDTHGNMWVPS
#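 Enzyme-compound mixtures sat 15 min at room temperature, followed by a 5 min reaction with 15 nM final substrate and 10 min with AlphaScreen beads. Recombinant human Tdp1 was used at 1 nM final.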
# An asterisk follows results filed as active; ? = inconclusive; . = not tested or not shown; [ ] = remark or other dose. Unless noted, calls come from the whole dose curve; as a rule, active = well fitted curve in the direction sought with a large enough effect; inconclusive = small, poorly fitted or top-dose-only effect, or another doubt; inactive = no such curve, though single readings can be large; an effect the other way counts as inactive or inconclusive.
SMILES,HepG2 tox,TGFb inhibitor,DT40 TDP1 no CPT,TDP1 cell CPT,IL1B secr inh,TDP1 block
COc1ccc(S(=O)(=O)NCc2ccc(C(=O)N3CCc4ccccc4C3)cc2)cc1,-27%,-22%,23µM*,23µM*,-2,2%
Cc1ccc(C)c(NC(=O)c2ccc3c(=O)n4c(nc3c2)CCC4)c1,-5%,7%,?,-6%,-1,0%
CSc1ccccc1NC(=O)CN(C)CC(=O)Nc1ccc(Cl)cc1F,11%,-25%,?,23µM*,-8,3%
CCC1CN(S(=O)(=O)c2cc(-c3onc(C)c3C)ccc2C)c2cc(Cl)ccc2O1 (stereo not drawn),-20%,-12%,15µM*,15µM*,.,0%
O=C1C=C(N2CCOCC2)c2ccccc2C1=O,5µM*,5µM*,2.3µM*,2.6µM*,-103*,.
CCOc1ccc(-n2cnc3sc(C)c(C)c3c2=O)cc1,-1%,13%,-26%,-12%,2,.
CCOC(=O)C1=CCC(c2ccccc2)N(S(=O)(=O)c2ccccc2[N+](=O)[O-])C1 (stereo not drawn),-4%,?,?,?,-24,.
COc1ccc(Nc2nc(N)nc(CSc3nnc(C)s3)n2)cc1,-18%,6%,-23%,-18%,-12,0%[56.1 µM]
Cc1cccc(N2CCN(C(c3cccs3)c3nnnn3C(C)(C)C)CC2)c1C (stereo not drawn),-34%,?,22µM*,18µM*,-3,3%
FC(F)(F)c1ccc(Nc2nnnc3ccccc23)cc1,-7%,-2%,3.7µM*,?,-2,.
COc1cc(CCCN2CCNC[C@@H]2Cc2ccccc2)cc(OC)c1OC,-3%,2%,6%,-10%,-21,-5%
CC(C)C1NCCc2c1sc1ccccc21 (stereo not drawn),-3%,-11%,?,-3%,-50*,.
N#CCc1nc2ccc(S(=O)(=O)N3CCOCC3)cc2s1,-9%,50%,-23%,-23%,-5,7%
CCn1c(=O)n(CC)c2cc(N3CCCC3)c(NC(=O)c3ccccc3)cc21,-28%,-1%,9.2µM*,21µM*,?,8%
COc1cc(NC(=O)Nc2c[nH]c(=O)[nH]c2=O)cc(OC)c1OC,-1%,6%,-5%,-10%,.,-3%
CCOc1ccc(OCC)c(NS(=O)(=O)c2c(C)[nH]c(=O)[nH]c2=O)c1,-16%,0%,-11%,-4%,.,5%
COc1ccc(NC(=O)c2sc3nc4c(cc3c2N)CCCCCC4)c(OC)c1,-1%,4%,?,?,.,.
COc1ccc(Br)cc1C(=O)N/N=C/c1cccnc1,-12%,0%,12%,12%,3,.
Cc1c(C(=O)Nc2cccc(Cl)c2)c2ccccn2c1CCc1ccncc1,-14%,?,23µM*,?,-189*,8%
COc1ccc(C)cc1NC(=O)NCc1ccc2c(c1)CCN2C(=O)c1ccccc1,-13%,0%,21µM*,23µM*,.,0%
Cn1c(=O)oc2cc(S(=O)(=O)N3CCC(C(=O)NCc4ccccc4Cl)CC3)ccc21,-14%,11%,3%,3%,4,1%
C[C@H](CO)N1C[C@H](C)[C@H](CN(C)C(=O)Nc2ccc(F)cc2)OCc2cnnn2CCCC1=O,13%,29%,0%,-12%,-16,.
C=CCN1CCC(=O)C(C(=O)OCC)=C1C(=O)OCC,-15%,-5%,-12%,-3%,-1,.
Cc1ccc(-n2ncc(C(=O)NCCN3CCc4ccccc4C3)c2C2CCN(C(=O)OC(C)(C)C)CC2)cc1C,-95%,-16%,21µM*,16µM*,.,7%
CN1C2CCC1CC(OC(c1ccccc1)c1ccccc1)C2 (stereo not drawn),-28%,-5%,-36%,?,?,-6%[56.1 µM]
SMILES,HepG2 tox,TGFb inhibitor,DT40 TDP1 no CPT,TDP1 cell CPT,IL1B secr inh,TDP1 block
CCOc1ccc(NC(=O)c2cccc3c2C(=O)N(Cc2cccnc2)C3)cc1,-16%,1%,?,?,-82*,7%
CC(C)CCC1CC(CSC(=N)N)OC1=O (stereo not drawn),-5%,-1%,23µM*,?,-25,6%
Cc1ccc(-n2c(=O)c3c(cnn3C)n(CC(=O)Nc3ccc(C)cc3C)c2=O)cc1,3%,-7%,-14%,-24%,.,6%
CC(C)n1c(CN(C)c2ccccc2)nc2ccccc21,-25%,?,?,?,-8,4%
O=C(CCC(=O)OCC(=O)c1ccccc1)NC1CCCCC1,5.6µM*,?,-10%,-12%,0,-2%
COC(=O)CCN1CCC(c2cc(-c3cccc(C(F)(F)F)c3)n[nH]2)CC1,-16%,-9%,-23%,-7%,4,.
COc1ccc(Cl)cc1NC(=O)CSc1nnc(CN2CCOCC2)n1-c1ccc(Cl)cc1,-22%,5%,21µM*,16µM*,0,8%
CCC/C=C/C1C(=O)C2OC2C2(OCC(CC)(CC)CO2)C1CO (stereo not drawn),.,.,.,.,.,7%[21 µM]
CC1(C)CO[C@H](CC(=O)O)CN1,.,.,-13%,-5%,.,8%[56.1 µM]
CC(C(N)=O)N1C(=O)c2cccc3cccc1c23 (stereo not drawn),-4%,3%,-14%,-15%,-12,2%
COc1ccccc1-c1cc(NC=O)c2ncc(-c3ccc(F)cc3)n2c1,5%,-24%,18µM*,13µM*,-23,.
Cc1ccc(N(CC(O)Cn2nc(C)cc2C)S(=O)(=O)c2ccc3ccccc3c2)cc1 (stereo not drawn),-35%,?,18µM*,?,?,2%
C#Cc1ccc([C@H]2C=C(C(=O)N3CCN(Cc4ccc5c(c4)OCO5)CC3)O[C@@H](OCC)[C@@H]2CCCO)cc1,-14%,?,?,?,-50*,1%
CC1CCN(CC(CS(=O)(=O)c2ccc([N+](=O)[O-])cc2)N2CCC(C)CC2)CC1 (stereo not drawn),-15%,-14%,2.3µM*,2.1µM*,-76*,.
COc1ccc(CN(Cc2cccnc2)S(=O)(=O)c2ccc(-n3cnnn3)c(C)c2)cc1OC,-11%,5%,?,?,?,-3%
O=c1c2ccccc2[nH]c(=S)n1CCCN1CCN(C2CCCCC2)CC1,-8%,15%,-16%,17%,-6,6%
CC(=O)Nc1cccc(-c2nnc(SCC(=O)c3cc([N+](=O)[O-])ccc3Br)o2)c1,-64%,?,5.2µM*,5.2µM*,.,3%

# Assay outcomes as filed in PubChem BioAssay.
